In the library only some 21% were active in any assay of this set; here they are far more common.
Pf growth 48h: P. falciparum growth inhibition at 48 hours (one generation). hit rate 5.9% among 310,000. Potency, µM (titrated, usually from 28.7 µM), without a hit: at the top dose activity change, negative = inhibition, actives largely listed as inhibitors. P. falciparum luciferase growth in erythrocytes, 48 h. AID 504832; also: potency is read from the fitted curve at half-maximal effect; % is scaled to controls: 0 for no effect and ±100 for the full control effect
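Parasite viability was followed by luminescence of a genomically integrated firefly luciferase. Cultures held 0.1% parasitemia at 2% hematocrit (final), incubated under 5% CO2 at 37 C.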
FBPA Giardia inh: blocks Giardia fructose-bisphosphate aldolase activity. A8B2U2. purified Giardia FBPA. Potency, µM (doses to about 59.6 µM), for inactives: at the highest dose activity, negative = inhibition, hits mostly inhibitors. hit rate 0.71% among 290,000. AID 2451; also: potency is read from the fitted curve at half-maximal effect; % is scaled to controls: 0 for no effect and ±100 for the full control effect; nearly all actives have a fitted effect of over 55% in size
Target sequence (A8B2U2 whole entry, looked up): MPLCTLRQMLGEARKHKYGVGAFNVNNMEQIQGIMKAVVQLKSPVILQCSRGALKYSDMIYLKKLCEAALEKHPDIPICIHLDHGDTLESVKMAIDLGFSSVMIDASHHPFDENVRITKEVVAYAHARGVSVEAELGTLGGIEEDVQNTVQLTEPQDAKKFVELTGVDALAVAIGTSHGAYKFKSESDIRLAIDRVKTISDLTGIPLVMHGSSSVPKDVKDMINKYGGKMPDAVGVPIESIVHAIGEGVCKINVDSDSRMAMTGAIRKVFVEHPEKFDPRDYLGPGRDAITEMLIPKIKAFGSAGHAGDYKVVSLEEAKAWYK
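Giardia FBPA (40 nM reagent) was preincubated 10 min at RT with compound (up to 57.5 uM final), then substrate plus GAPDH/TPI/NAD/arsenate coupling system with diaphorase/resazurin was added; resorufin fluorescence (525/598 nm) was read after 20 min.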
NS1 function inh: blocks influenza NS1 protein function; hit rate 0.4% among 270,000; Potency, µM (titrated, usually from 46.1 µM), for inactives: at the highest dose activity, positive = more growth; calls by dose curve; also: potency is read from the fitted curve at half-maximal effect; actives are rising curves; nearly all actives have a fitted effect of over 50% in size
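A cell-based growth assay was used: compounds that relieve NS1-induced slow growth of budding yeast raise OD600. Assay medium was yeast nitrogen base with ammonium sulphate and -URA supplement, pH 6.0, with 2% galactose.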
Pf growth 96h: P. falciparum growth inhibition at 96 hour, primary screen for plastid delayed-death inhibitors; AID 504834; Potency, µM (doses to about 28.7 µM), without a hit: at the top dose activity change, negative = inhibition, usual class: inhibitors; hit rate 6.9% among 320,000; P. falciparum luciferase reporter growth, 96 h; also: potency is read from the fitted curve at half-maximal effect; % is scaled to controls: 0 for no effect and ±100 for the full control effect
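Delayed-death screen, second-generation endpoint: infected erythrocytes, 2% hematocrit, 0.05% parasitemia final; 96 hours at 37 C, 5% CO2; luciferase detection reagent; luminescence decrease equals reduced growth.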
CHX counter: affects cycloheximide protein synthesis inhibition readout, counter-screen. cell reporter, cycloheximide protein synthesis inhibition counterscreen. max response, %. hit rate 12% among 300,000; in the data active = max response mostly above about 13%, no sharp cut-off; inactive = mostly below about 14%; also: read at 38.3 µM for the half of the compounds with a filed dose; 0% is about no effect
Shiga inhibitor: inhibitors of Shiga toxin in Vero cells; Vero cells, Shiga toxin protein synthesis inhibition reporter; inhibition, % at 38.7 µM; hit rate 9.2% among 290,000; AID 2315; in the data active = inhibition mostly above about 28%, no sharp cut-off; inactive = mostly below about 43%; also: 0% is about no effect
* = called active by the depositor; ? = inconclusive; . = not tested or not shown; + = active, no number; [ ] = dose if it differs, or a comment. Unless noted, calls follow the shape of the dose curve; as a rule, active = well fitted curve in the direction sought with a large enough effect; inconclusive = small, poorly fitted or top-dose-only effect, or another doubt; inactive = no such curve, though single readings can be large; an effect the other way counts as inactive or inconclusive.

SMILES	Pf growth 48h	FBPA Giardia inh	NS1 function inh	Pf growth 96h	CHX counter	Shiga inhibitor
Cc1cc(C)c(S(=O)(=O)Cc2ccc(Cl)cc2)c(=O)[nH]1	10µM*	-4%	.	13%	3	-4
CCCc1noc(-c2cccc([N+](=O)[O-])c2)n1	39%	4%	.	-36%	22	63
COc1ccc(C(=O)N/N=C(\Cc2ncc[nH]2)c2ccccc2)cc1	3.3µM*	-5%	5%	?	4	13
Cc1ccccc1Cn1ccc(-c2ccc3c(c2)OCO3)n1	85%	0%	3%	108%	60*	74*
CCOC(=O)N1CCN(C(=O)CCn2nc(-c3ccccc3)ccc2=O)CC1	34%	3%	15%	-4%	-1	9
COc1ccc(S(=O)(=O)Nc2ccc(C)c(S(=O)(=O)N3CCOCC3)c2)cc1[N+](=O)[O-]	-9%	.	.	-6%	.	.
c1ccc2nc(N3CCOCC3)c(N3CCOCC3)nc2c1	-2%	7%	-7%	?	-1	-13
COc1ccc(C2=NC(c3ccc(Cl)cc3)C(c3ccc(Cl)cc3)N2C(=O)N2CCNC(=O)C2)c(OC(C)C)c1 (stereo not given)	.	-6%	.	.	-2	-4
CCSc1nnc2c(n1)OC(C)(C)Nc1ccccc1-2	36%	-6%	5%	15%	34*	65*
CC(C)Oc1ccc(CNC(=O)Oc2ccccc2)cc1	-2%	12%	0%	22%	1	-5
CC1CCCC(CC(=O)O)(CC(=O)O)C1 (stereo not given)	?	1%	?	0%	1	12
Cc1ccccc1NC(=O)CSc1nc(=O)n(CCN2CCOCC2)c2c1CCCC2	?	.	.	-34%	.	.
Cc1ccc(NC(=O)C2CCN(C(=O)[C@@H]3Cc4ccccc4CN3)CC2)c(C)c1	4%	-24%	7%	29%	14*	-11
Cc1ccc(C(=O)NCCCNC(=O)c2ccco2)cc1	19%	3%	-12%	-4%	-2	-11
Cc1sc(N)nc1-c1cccs1	32%	-6%	9%	-23%	9	30
O=C(N/N=C\c1ccccc1F)c1ccc(-c2ccccc2)cc1	-8%	.	-1%	-19%	36*	28
NCC(=O)N[C@H](CO)C(=O)O	.	.	8%	.	.	.
CC1(C)CC(=O)C(C=NCCc2ccccn2)=C(O)C1	-15%	4%	1%	.	8	-28
Nc1c2c(nc3ccc(Br)cc13)N(c1ccccc1)CC2	.	?	-9%	?	13	34
CCOC(=O)N1CCN(Cc2nc(-c3cccs3)no2)CC1	78%	3%	-1%	?	30*	81*
CC(=O)N[C@H](c1ccccc1)[C@@]1(C)C[C@@H]1[C@@H](C)C(=O)Nc1ccc2ccccc2c1	.	-3%	.	.	.	.
CCOC(=O)c1sc(=NC(=O)c2c(F)cccc2F)n(C)c1C	74%	8%	-27%	56%	39*	81*
CCCCSc1nnc(-c2ccc(C)cc2)n1C	60%	.	-10%	30%	40*	104*
Cc1cc2nc(CSc3ccc(Cl)cc3)cc(=O)n2[nH]1	-40%[1.15 µM]	-19%	4%	2%	-4	17
O=[N+]([O-])c1ccc2nc(-c3cccnc3)[nH]c2c1	-6%	-23%	3%	157%	21*	60
SMILES	Pf growth 48h	FBPA Giardia inh	NS1 function inh	Pf growth 96h	CHX counter	Shiga inhibitor
CCN(CC)C1CCN(Cc2cn[nH]c2-c2ccc(OC)c(F)c2)C1 (stereo not given)	12%	0%	0%	2.1µM*	6	1
CC1(C)CC(=O)C(C=NCc2ccc3c(c2)OCO3)=C(O)C1	-14%	0%	1%	14%	+	-4
COc1cccc(NC(=O)Nc2ccc(C)c(Cl)c2)c1	-68%	0%	0%	38%	45*	78*
O=C(/C=C/Nc1ccc(F)cc1F)c1cccs1	65%	-14%	-11%	?	46*	49*
Cc1nnc(NC(=O)c2ccc3ccccc3n2)s1	220%	-8%	.	108%	38*	110*
Cc1cnc(-c2nnc(N(C)C(=O)c3cnccn3)s2)cn1	.	.	-1%	.	.	.
Cc1ccc2nc(C(F)C(F)(F)F)[nH]c2c1 (stereo not given)	25%	5%	1%	?	22*	44*
CC(/C=C/c1ccccc1)=N/NC(=O)c1cnccn1	45%	-6%	10%	12%	27*	32*
Cc1ccc(NC(=O)N/C=C/c2ccc(Cl)cc2)cc1	2%	.	21%	?	55	29
CC(C)(C)n1nnnc1C(c1cccnc1)N1CCN(c2cccc(C(F)(F)F)c2)CC1 (stereo not given)	3.7µM*	0%	1%	-25%	-4	-4
Cn1c(=O)c(CCc2ccccc2)nc2cnc(N3CCNCC3)nc21	.	10%	.	.	.	.
O=C(CCc1nnc(-c2ccccc2)o1)NC1CCCCC1	43%	23%	-2%	5%	44*	64*
CCCCC(C)(O)C/C=C/[C@H]1[C@H](O)CC(=O)[C@@H]1CCCCCCC(=O)O (stereo not given in full)	.	-1%	.	.	.	.
C=CCNc1ncnc2c1cnn2-c1ccc(Cl)cc1	184%	-1%	-4%	430%	33*	52*
Cc1ccnc(NS(=O)(=O)c2ccc3ccccc3c2)n1	-2%	-20%	15%	4%	-2	.
O=C(COc1ccccc1[N+](=O)[O-])NCc1cccnc1	20%	1%	19%	37%	-2	3
COC(=O)c1cc2ccsc2n1Cc1nc(-c2cccc(Cl)c2)oc1C	.	-4%	6%	4.1µM*	-6	-20
Nc1cc2c(cc1O)CCCC2	?	?	4%	?	51*	136
COc1ccc(CCNC(=O)c2ccccc2NC(=O)C2=C(C)OCCS2)c(OC)c1	?	-19%	0%	?	4	-8
CNC(=O)c1cc(C(=O)c2ccccc2C(F)(F)F)c[nH]1	-7%	-6%	3%	1%	-2	-13
O=C1C=C(c2ccccc2)C[C@H](c2cccs2)[C@H]1n1nnc([N+](=O)[O-])n1	1.9µM*	?	12%	8.3µM*	-2	10
N#Cc1cccc(NC(=O)COC(=O)c2ccccc2Sc2ccccc2C#N)c1	30%	2%	18%	30%	0	3
Cc1ccc(-n2nc(C)c3c(C)c(CCC(=O)NC(C)c4ccccc4)c(C)nc32)cc1 (stereo not given)	.	0%	-11%	9.3µM*	-2	-7

Screening data deposited in PubChem by National Center for Advancing Translational Sciences (NCATS).
